Source: PubChem
DUSP3 inh = inhibitors of human VHR1 phosphatase (DUSP3). P51452. recombinant VHR phosphatase, pNPP absorbance. inhibition, % at 13.3 µM. 290,000 compounds, 0.52% hits. AID 1654; in the data active = inhibition above about 50%
BoNT F protease = BoNT F light chain protease inhibition. Multiplex microsphere protease cleavage assay, flow cytometry. inhibition, % at 10 µM. 360,000 compounds, 0.22% hits. AID 588497; in the data active = inhibition above about 35%, passing the limit was not always enough; inconclusive = no clear call, values can overlap the other calls; also: plate controls were buffer without enzyme for full effect and enzyme alone for no effect
MazEF act = MazEF (E. coli) toxin RNase activation; P0AE70; FAM/BHQ RNA-DNA oligo cleavage fluorescence, 5 h; activation, % at 20 µM; 350,000 compounds, 0.32% hits; in the data active = activation above about 50%
Anthrax LF prot = anthrax lethal factor protease inhibition | P15917 | multiplex microsphere protease cleavage assay, LF | inhibition, % at 10 µM | 360,000 compounds, 0.12% hits | AID 588501; also: plate controls were buffer without enzyme for full effect and enzyme alone for no effect
Target sequence (P15917 whole entry, looked up): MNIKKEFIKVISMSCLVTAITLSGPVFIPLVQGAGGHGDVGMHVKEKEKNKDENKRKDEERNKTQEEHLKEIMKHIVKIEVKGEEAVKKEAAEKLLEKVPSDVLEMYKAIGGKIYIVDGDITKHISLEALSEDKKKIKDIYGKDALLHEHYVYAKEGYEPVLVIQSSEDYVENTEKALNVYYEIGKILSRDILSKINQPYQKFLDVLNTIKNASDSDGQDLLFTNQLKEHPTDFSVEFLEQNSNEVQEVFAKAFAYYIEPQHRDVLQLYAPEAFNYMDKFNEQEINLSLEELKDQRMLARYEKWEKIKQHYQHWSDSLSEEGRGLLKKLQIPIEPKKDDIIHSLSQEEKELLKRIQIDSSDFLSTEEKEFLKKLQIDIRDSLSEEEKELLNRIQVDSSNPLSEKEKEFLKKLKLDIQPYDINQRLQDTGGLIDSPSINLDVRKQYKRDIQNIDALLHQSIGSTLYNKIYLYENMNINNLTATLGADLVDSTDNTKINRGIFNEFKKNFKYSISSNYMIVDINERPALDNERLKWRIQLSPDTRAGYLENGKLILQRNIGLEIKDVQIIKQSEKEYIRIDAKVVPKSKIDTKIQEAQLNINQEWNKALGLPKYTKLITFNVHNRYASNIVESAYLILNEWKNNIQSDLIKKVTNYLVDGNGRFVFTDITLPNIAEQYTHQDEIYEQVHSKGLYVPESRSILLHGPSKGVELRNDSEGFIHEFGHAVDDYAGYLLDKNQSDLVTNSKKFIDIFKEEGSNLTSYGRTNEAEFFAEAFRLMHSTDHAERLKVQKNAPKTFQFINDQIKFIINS
BoNT-A LC inh2 = BoNT A light chain protease inhibition | multiplex microsphere protease substrate cleavage, flow cytometry | inhibition, % at 10 µM | 360,000 compounds, 0.17% hits | AID 588499; also: plate controls were buffer without enzyme for full effect and enzyme alone for no effect
Autofluor counter = compound fluorescence in toxin protease inhibitor counterscreen | compound autofluorescence counterscreen, microsphere flow cytometry; active compounds read high | fluorescence intensity (no concentration beside the values) | 360,000 compounds, 3.1% hits; in the data active = fluorescence intensity above about 16000; inconclusive = no clear call, values can overlap the other calls
BoNT-A LC CP1 = inhibitors of Botulinum neurotoxin A light chain protease | multiplex microsphere protease assay, flow cytometry | inhibition, % at 10 µM | AID 602139 | 720 compounds, 3% hits | shares compounds with BoNT F protease; in the data active = inhibition above about 32%
BoNT-F LC CP1 = inhibitors of Botulinum neurotoxin F light chain protease. shares compounds with BoNT F protease. multiplex microsphere protease cleavage assay, flow cytometry. inhibition, % at 10 µM. 720 tested, under 10 active. AID 602140; call rule not given here
Anthrax LF CP1 = Bacillus anthracis lethal factor protease inhibition. shares compounds with BoNT F protease. multiplex microsphere protease cleavage assay, LF. inhibition, % at 10 µM. 720 tested, under 10 active. AID 602142; call rule not given here
* = called active by the depositor; ? = inconclusive; . = no result shown. An excerpt weighted towards active compounds, which were near 4.1% of everything screened. Rule as the data show it, unless noted: active = inhibition above about 30%; inconclusive = no clear call, values can overlap the other calls; inactive = below that.

SMILES | DUSP3 inh | BoNT F protease | MazEF act | Anthrax LF prot | BoNT-A LC inh2 | Autofluor counter | BoNT-A LC CP1 | BoNT-F LC CP1 | Anthrax LF CP1
CC(=O)N1C[C@@H](CO)[C@@H](N(C)C(=O)C2CCCCC2)C[C@H]1c1ccccc1 | . | -7 | . | -4 | -1 | 4848 | . | . | .
COC(=O)c1cccc(NC(=O)CSc2nnc(-c3ccco3)o2)c1 | 7 | -18 | 0 | 5 | -3 | 3840 | . | . | .
Oc1[nH]c(N=C2N=c3ccccc3=N2)c2ccccc12 | 32 | 111* | 56* | -4 | 13 | 3598 | 7 | 32* | 9
CC(OC(=O)c1cccc(-n2cnnn2)c1)C(=O)c1ccccc1 (stereo not drawn) | . | -1 | 6 | -4 | -1 | 6397 | . | . | .
COc1cc(C2c3cc4c(cc3OC(NCc3ccccc3)C2C)OCO4)cc(OC)c1OC (stereo not drawn) | . | -5 | 8 | -11 | 0 | 3814 | . | . | .
CCCCNC(=O)Cn1cnc([N+](=O)[O-])n1 | 47 | 40* | 6 | 0 | 5 | 2612 | -1 | 0 | 6
Cc1nc2ncnn2c(C)c1CCC(=O)N1CCCCC1 | 24 | 21 | 7 | 5 | 3 | 4106 | . | . | .
Cc1ccc(C(=O)Nc2scc(-c3ccccc3)c2C(=O)O)cc1 | . | 36* | 0 | 11 | 5 | 3585 | 0 | -4 | 6
CCOC(=O)c1cnc2c(C(=O)OCC)cnn2c1N | -3 | ? | 5 | 31* | 1 | 4174 | 1 | 0 | 3
Brc1ccc(-c2ncc3ccccn23)cc1 | 21 | -2 | -2 | 9 | 2 | 3322 | 0 | -4 | -2
O=C(Nc1nc2c(s1)CN(Cc1ccccc1)CC2)c1cccc(S(=O)(=O)N2CCc3ccccc32)c1 | 23 | 5 | -149 | 30* | 20 | 13649 | 8 | 13 | 6
Cn1nnnc1SCCNCc1ccccc1OCc1ccc(Cl)cc1 | 6 | -15 | -9 | -1 | 0 | 2681 | . | . | .
CS(=O)(=O)N1N=C(c2ccccc2)CC1c1ccc2c(c1)OCO2 (stereo not drawn) | -5 | -20 | 236* | 10 | 70* | 19512* | 50* | . | -26
O=c1c(/C=C(\O)c2ccc(F)cc2)nc2ccccc2n1-c1ccccc1 | 4 | 194* | -516 | 32* | 46* | 14800 | 20 | 7 | 8
OC(CNCc1ccccc1F)COc1cccc2ccccc12 (stereo not drawn) | 40 | 35* | 8 | 6 | 2 | 3445 | 1 | -8 | 0
c1csc(-c2nc3nc4ccccc4nc3n2Cc2ccc3c(c2)OCO3)c1 | 1 | 25 | 4 | 34* | 51* | 2888 | 8 | -8 | 4
COc1ccc(S(=O)(=O)N2CCN(C)CC2)cc1 | 17 | 74* | 8 | -5 | 3 | 3909 | -1 | 0 | -3
Cc1cc(-c2c(C(=O)N3CCOCC3)c(C)nn2-c2ccccc2)no1 | 37 | ? | 3 | 34* | 2 | 3397 | -6 | -14 | -1
O=C(NC1=NCCS1)c1ccccc1 | 17 | 10 | -20 | 4 | -2 | 3749 | . | . | .
Cc1cc2cc(CNC(=O)c3cccs3)ccc2n1C | 24 | -72 | 12 | -3 | 79* | 1271 | 15 | -34 | 2
COc1cc(SC)ccc1C(=O)NCCN1CCOCC1 | -1 | ? | 6 | 37* | 4 | 4147 | -1 | -2 | -4
Cc1ccccc1-c1cnc(C(O)c2cccc(C)c2C)[nH]1 (stereo not drawn) | . | -1 | . | -3 | 0 | 3955 | . | . | .
CCc1ccc(-c2cc(C(F)(F)F)n3nc(C(=O)Nc4c(C)nn(Cc5ccccc5C)c4C)cc3n2)s1 | -10 | 19 | -11 | 30* | 29 | 19939* | 3 | -4 | 4
Cc1ccc(-c2ccc(S(=O)(=O)N3CCCC3)cc2)cc1 | 24 | 3 | 6 | -2 | 0 | 4074 | . | . | .
COC(=O)c1ccc2c(c1)NC(=O)C(N(CC(C)C)CC(C)C)S2 (stereo not drawn) | 15 | 4 | -15 | -11 | 0 | 4793 | . | . | .
SMILES | DUSP3 inh | BoNT F protease | MazEF act | Anthrax LF prot | BoNT-A LC inh2 | Autofluor counter | BoNT-A LC CP1 | BoNT-F LC CP1 | Anthrax LF CP1
CN1CCN(CC(=O)Nc2nnc(-c3cccs3)s2)CC1 | -1 | 36* | -1 | 0 | 3 | 2108 | -1 | -5 | 0
CCOC(=O)C1CCN(C(c2cc3c(C)ccc(C)c3[nH]c2=O)c2nnnn2C2CCCCC2)CC1 (stereo not drawn) | 20 | 109* | -6 | 10 | 15 | 38836* | 1 | -3 | 0
CCOc1ccc(Br)cc1C1=CC(=O)C[C@H](c2ccc(OC)cc2)C1 | . | -3 | -2 | -1 | 0 | 2843 | . | . | .
FC(F)(F)c1ccc(CNCCc2ccc3c(c2)OCO3)cc1 | 27 | 71* | 0 | 2 | 5 | 3048 | 1 | -6 | 1
COc1ccc(C(=O)NCc2ccc3c(c2)cc(C)n3C)cc1OC | 6 | -47 | 0 | -1 | 92* | 1632 | -1 | -7 | 2
O=C(NC1CCCc2ccccc21)C1CCN(S(=O)(=O)c2ccccc2)CC1 (stereo not drawn) | 4 | 1 | 2 | -3 | 1 | 10345 | . | . | .
Cc1cc(-c2nnc(SCC(=O)Nc3ccccc3)n2C)no1 | 16 | ? | -5 | 32* | ? | 4305 | 1 | 0 | 8
COc1ccc(S(=O)(=O)N2CCN(Cc3ccc(OC)c(OC)c3)CC2)cc1 | 51* | ? | -21 | 42* | -6 | 3690 | -2 | -2 | -2
CCc1nnc(NC(=O)COc2ccccc2[N+](=O)[O-])s1 | 25 | ? | 6 | 30* | -6 | 3114 | 1 | 3 | 2
Cc1c(NC(=O)c2ccccc2N(C)S(=O)(=O)c2ccccc2)c(=O)n(-c2ccccc2)n1C | 22 | 48* | 7 | -25 | 44* | 6019 | 1 | 3 | -1
Cc1cc(C)c(C(=O)CC(=O)c2cccnc2)c(C)c1 | . | 1 | -1 | -2 | 0 | 3060 | . | . | .
O=S(=O)(NC1=NCCCCC1)c1ccc(Cl)cc1Cl | . | 3 | 0 | 1 | 2 | 6319 | . | . | .
COc1cc(OC)cc(-c2ncc3ccccn23)c1 | 0 | -7 | -2 | 6 | 4 | 4252 | 2 | -10 | 1
O=C(O)CC1(CC(=O)Nc2ccc(C(F)(F)F)cc2)CCCC1 | -20 | 40* | 5 | 4 | 2 | 4111 | 1 | -2 | 2
CCC(C)(C)n1nnnc1C(C(C)C)N(Cc1ccco1)Cc1cc2cc3c(cc2[nH]c1=O)OCO3 (stereo not drawn) | 21 | 38* | -2 | -17 | 33* | 10857 | 0 | 1 | -7
COc1cc(C)ccc1OCc1cc(C(=O)N2CCCCCCC2)no1 | 24 | -6 | -3 | -2 | -2 | 6041 | . | . | .
COc1ccccc1N1CCN(Cc2ccccc2F)CC1 | -8 | -6 | -3 | 7 | 0 | 5507 | . | . | .
